Five molecules from PubChem BioAssay (NCI) can be followed below.

Some test systems named below: NCI-H23 lung; NCI-H226 lung; NCI-H322M lung; HOP-62 NSCLC; NCI-H460 lung; HOP-92 NSCLC; NCI-H522 lung; A549/ATCC NSCLC; 786-0 renal; COLO 205 colon; DU-145 prostate; K-562 leukemia; MALME-3M melanoma; MDA-MB-231 breast; RXF 393 renal; SF-268 CNS; SF-295 CNS; SF-539 CNS; UACC-257 melanoma; M14 melanoma.
Common to all, as to assay: NCI-60 one-dose screen, 48 h (100 = growth as untreated, 0 = no growth, -100 = all killed)
Common to all, as to details: 10 µM unless noted

Values joined by “and” are separate entries in the source; they are usually repeats but may differ in a detail not shown here. Identical values can stand only once. The panel holds about 83,000 compounds, 20% with a hit somewhere; the sample as a whole holds those more often.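 Assay: single dose, 48 h. Readout: percent growth (0 = no net growth; negative = cell death). Active: <10.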 Active and inactive are the calls of the source.

As for `NC1=NC(c2ccccc2)N=C(Nc2ccccc2)N1` (stereo not given), the growth in the experiment on NCI-H23 lung is 79.5% (inactive) and 66.5% (inactive); in the experiment on NCI-H226 lung, 81.7% (inactive) and 52.5% (inactive); in the experiment on NCI-H322M lung, 91.5% (inactive) and 84.7% (inactive); in the experiment with HOP-62 NSCLC, 78.1% (inactive) and 74.8% (inactive); with NCI-H460 lung, 103% (inactive) and 95% (inactive); in the experiment on HOP-92 NSCLC it was 81% (inactive) and 89.1% (inactive). In addition, the growth in the experiment with NCI-H522 lung is 83.8% (inactive) and 110% (inactive); in the experiment with A549/ATCC NSCLC it was 94.1% (inactive) and 106% (inactive); with 786-0 renal, 93.3% (inactive) and 101% (inactive); with COLO 205 colon, 91.7% (inactive) and 63.4% (inactive); in the experiment on DU-145 prostate, 105% (inactive) and 100% (inactive); in the experiment on K-562 leukemia, 53.4% (inactive) and 65.1% (inactive). Moreover, the growth in the experiment on MALME-3M melanoma is 84.9% (inactive) and 53.8% (inactive); with MDA-MB-231 breast, 101% (inactive) and 74.6% (inactive); with RXF 393 renal it was 91.5% (inactive); in the experiment on SF-268 CNS it was 49.2% (inactive) and 54% (inactive); in the experiment with SF-295 CNS, 87.5% (inactive) and 83.6% (inactive); in the experiment on SF-539 CNS, 84.8% (inactive) and 55.2% (inactive). The growth is 91.9% (inactive) and 108% (inactive) in the experiment with UACC-257 melanoma; 81.9% (inactive) and 75.9% (inactive) in the experiment on M14 melanoma.

For the molecule `COc1cc(NCCCCCNC(C)C)c2ncccc2c1`, the growth with NCI-H23 lung was 104% (inactive) and 90.3% (inactive); in the experiment on NCI-H226 lung, 90.5% (inactive) and 94% (inactive); with NCI-H322M lung, 82.7% (inactive) and 104% (inactive); with HOP-62 NSCLC, 87.3% (inactive) and 92.5% (inactive); with NCI-H460 lung it was 103% (inactive) and 117% (inactive); with HOP-92 NSCLC, 82.5% (inactive). For the same molecule, the growth in the experiment with NCI-H522 lung was 92.2% (inactive) and 42% (inactive); in the experiment on A549/ATCC NSCLC it was 101% (inactive) and 94.7% (inactive); in the experiment on 786-0 renal, 94.4% (inactive) and 89.3% (inactive); in the experiment on COLO 205 colon, 91.7% (inactive) and 87.9% (inactive); in the experiment with DU-145 prostate, 111% (inactive); with K-562 leukemia, 91.1% (inactive) and 104% (inactive). Besides, the growth in the experiment with MALME-3M melanoma is 99.6% (inactive) and 125% (inactive); in the experiment with MDA-MB-231 breast, 89% (inactive) and 93.1% (inactive); with RXF 393 renal it was 90.9% (inactive) and 92.6% (inactive); in the experiment on SF-268 CNS it was 93.5% (inactive); with SF-295 CNS it was 104% (inactive) and 102% (inactive); in the experiment with SF-539 CNS, 91.9% (inactive) and 78.1% (inactive). For the same molecule, the growth was 113% (inactive) and 80.2% (inactive) in the experiment on UACC-257 melanoma; 96.9% (inactive) and 90.2% (inactive) in the experiment on M14 melanoma.

Take `Clc1ccc2c(c1)N(C1CCCN(Cc3ccccc3)C1)c1ccccc1S2` (stereo not given): the growth was 61.9% (inactive) with NCI-H23 lung; 82.1% (inactive) in the experiment on NCI-H226 lung; 31.1% (inactive) with NCI-H322M lung; 82.1% (inactive) in the experiment on HOP-62 NSCLC; 25.4% (inactive) in the experiment with NCI-H460 lung; 51.7% (inactive) in the experiment on HOP-92 NSCLC. The growth in the experiment on NCI-H522 lung is 14.9% (inactive); with A549/ATCC NSCLC, 35% (inactive); with 786-0 renal, 61.8% (inactive); in the experiment on COLO 205 colon it was 3.47% (active); with DU-145 prostate, 74.1% (inactive); in the experiment with K-562 leukemia it was 18.5% (inactive). Moreover, the growth in the experiment with MALME-3M melanoma was 78.4% (inactive); with MDA-MB-231 breast, 51.8% (inactive); in the experiment with RXF 393 renal, -15.7% (active); with SF-268 CNS it was 39.2% (inactive); with SF-295 CNS, 77.6% (inactive); with SF-539 CNS, 40.8% (inactive). Besides, the growth in the experiment with UACC-257 melanoma was 55.1% (inactive); with M14 melanoma, -26.9% (active).

`CC1CC(O)CC(C)(C)C1.CC1CC(O)CC(C)(C)C1.CC1CC(O)CC(C)(C)C1.CC1CC(O)CC(C)(C)C1.[Ti]` (stereo not given): the growth was 104% (inactive) in the experiment on NCI-H23 lung; 97.2% (inactive) in the experiment with NCI-H226 lung; 105% (inactive) in the experiment on NCI-H322M lung; 103% (inactive) in the experiment on HOP-62 NSCLC; 109% (inactive) in the experiment on NCI-H460 lung; 99.2% (inactive) in the experiment with HOP-92 NSCLC. The growth was 112% (inactive) in the experiment on NCI-H522 lung; 92.6% (inactive) in the experiment with A549/ATCC NSCLC; 107% (inactive) with 786-0 renal; 108% (inactive) in the experiment with COLO 205 colon; 121% (inactive) with DU-145 prostate; 98.2% (inactive) in the experiment with K-562 leukemia. In addition, the growth in the experiment on MALME-3M melanoma was 103% (inactive); in the experiment with MDA-MB-231 breast, 96.2% (inactive); with RXF 393 renal, 112% (inactive); in the experiment with SF-268 CNS, 115% (inactive); in the experiment on SF-295 CNS it was 102% (inactive); with SF-539 CNS, 107% (inactive). The growth was 113% (inactive) in the experiment with UACC-257 melanoma and 96% (inactive) in the experiment with M14 melanoma.

As to `CC(=O)Oc1ccc(C2(c3ccc(OC(C)=O)cc3)C(=O)Nc3ccccc32)cc1`, the growth with NCI-H23 lung was 41.5% (inactive) and 54.4% (inactive); in the experiment with NCI-H226 lung, 76.3% (inactive) and 82.9% (inactive); in the experiment on NCI-H322M lung, 33.1% (inactive) and 33.7% (inactive); in the experiment on HOP-62 NSCLC, 109% (inactive) and 93.1% (inactive); in the experiment with NCI-H460 lung, 104% (inactive); in the experiment on HOP-92 NSCLC, 68.4% (inactive) and 44.2% (inactive). The growth was 95.7% (inactive) and 83.2% (inactive) in the experiment with NCI-H522 lung; 96.1% (inactive) and 98% (inactive) with A549/ATCC NSCLC; 107% (inactive) and 93% (inactive) with 786-0 renal; 4.98% (active) and 17.2% (inactive) in the experiment on COLO 205 colon; 89% (inactive) and 89.9% (inactive) in the experiment on DU-145 prostate; 78.9% (inactive) and 93.8% (inactive) in the experiment with K-562 leukemia. Moreover, the growth in the experiment with MALME-3M melanoma was 128% (inactive) and 97.8% (inactive); in the experiment with MDA-MB-231 breast, 95.4% (inactive) and 87.4% (inactive); in the experiment on RXF 393 renal, 66.4% (inactive) and 76.9% (inactive); in the experiment on SF-268 CNS it was 96.7% (inactive) and 100% (inactive); in the experiment on SF-295 CNS it was 71.8% (inactive) and 86.3% (inactive); with SF-539 CNS it was 97.2% (inactive) and 92.2% (inactive). Further, the growth in the experiment with UACC-257 melanoma is 110% (inactive) and 114% (inactive); with M14 melanoma, 112% (inactive) and 99.4% (inactive).
